Measurements: PubChem BioAssay
For part of these data: Results with a measured potency or affinity are listed apart. Calls of active or inactive are those of the source. Unless noted, the rule behind the calls is not given here.

How the values were obtained:
[1] = antimalarial activity against Dd2 strain (AID 2302;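 active = growth inhibition above 50% at the single 2 µM test dose, taken to imply half-maximal potency below 2 µM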;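 note: 0% = DMSO untreated growth and 100% = chloroquine plus artemisinin killed control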); details: P. falciparum Dd2 in RBCs, LDH growth readout, 72 h; at 2 µM; stronger effect = higher value
[2] = HepG2 cytotoxicity, primary screen, cytotoxicity control for P. falciparum antimalarial project, cell-based, ATP luminescence (AID 2303;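 active = inhibition above 50%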;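 note: 0% = DMSO wells and 100% = digitonin-killed cells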); details: HepG2 viability, 24-48 h, at 10 µM, stronger effect = higher value
[3] = target: L-lactate dehydrogenase (Plasmodium falciparum (isolate CDC / Honduras)) (UniProt Q27743); assay: PfLDH activity inhibition – cell lysate, 3D7 strain, counter-screen for P. falciparum growth inhibition project (AID 2304);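 note: 0% = vehicle and 100% = reference inhibitor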; details: P. falciparum 3D7 crude extract, LDH APAD/NBT absorbance; at 2 µM; stronger effect = higher value
[4] = inhibition of 3D7 malaria parasite growth – strain 3D7 (AID 2306);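 note: 0% = DMSO wells and 100% = chloroquine plus artemisinin control wells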; details: P. falciparum 3D7 erythrocytic growth, LDH absorbance, 72 h; at 2 µM; stronger effect = higher value
[5] = target: Calcium-dependent protein kinase 1 (Plasmodium falciparum (isolate 3D7)) (UniProt P62344); assay: PfCDPK1 kinase inhibitors, biochemical, TCAMS library (AID 1159585; cut-off not given, nearly all actives have IC50 up to about 0.98 µM;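 note: inhibitors leave more ATP so luminescence rises with inhibition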); details: recombinant PfCDPK1, Kinase-Glo ATP depletion luminescence
[6] = target: Plasmodium falciparum protein kinase 6 (PK6, PF3D7_1337100) (UniProt Q8IDW1); assay: PfPK6 kinase inhibitors, biochemical, TCAMS library (AID 1159586); details: recombinant PfPK6, Kinase-Glo ATP depletion luminescence
[7] = target: Protein kinase 7 (PK7), Plasmodium falciparum 3D7 (PF3D7_0213400) (UniProt Q7YTF7); assay: inhibition of Plasmodium PK7 catalytic activity – biochemical, TCAMS antimalarial set, Kinase-Glo luminescence (AID 1159587); details: recombinant PfPK7, Kinase-Glo ATP depletion luminescence
[8] = target: Calcium-dependent protein kinase 4 (Plasmodium falciparum (isolate 3D7)) (UniProt Q8IBS5); assay: PfCDPK4 kinase inhibitors, biochemical, TCAMS library (AID 1159588; cut-off not given, nearly all actives have IC50 up to about 0.91 µM); details: recombinant PfCDPK4, Kinase-Glo ATP depletion luminescence
Calcium-dependent protein kinase 4 (Plasmodium falciparum (isolate 3D7)), sequence (Q8IBS5 whole entry, looked up): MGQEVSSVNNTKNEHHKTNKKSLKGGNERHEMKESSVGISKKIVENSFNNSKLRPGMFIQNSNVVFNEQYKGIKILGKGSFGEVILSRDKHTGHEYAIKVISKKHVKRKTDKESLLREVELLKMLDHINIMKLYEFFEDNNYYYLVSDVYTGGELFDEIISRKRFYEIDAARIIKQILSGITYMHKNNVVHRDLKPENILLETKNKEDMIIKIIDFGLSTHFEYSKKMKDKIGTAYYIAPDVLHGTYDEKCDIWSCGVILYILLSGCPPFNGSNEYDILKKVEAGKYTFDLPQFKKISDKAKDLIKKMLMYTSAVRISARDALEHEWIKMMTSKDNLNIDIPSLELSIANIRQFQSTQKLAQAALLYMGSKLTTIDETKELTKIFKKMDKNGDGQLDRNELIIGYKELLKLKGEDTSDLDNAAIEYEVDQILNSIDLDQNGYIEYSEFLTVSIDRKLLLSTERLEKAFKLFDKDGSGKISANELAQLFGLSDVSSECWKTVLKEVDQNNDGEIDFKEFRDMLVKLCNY

Plasmodium falciparum protein kinase 6 (PK6, PF3D7_1337100), sequence (Q8IDW1 1-305): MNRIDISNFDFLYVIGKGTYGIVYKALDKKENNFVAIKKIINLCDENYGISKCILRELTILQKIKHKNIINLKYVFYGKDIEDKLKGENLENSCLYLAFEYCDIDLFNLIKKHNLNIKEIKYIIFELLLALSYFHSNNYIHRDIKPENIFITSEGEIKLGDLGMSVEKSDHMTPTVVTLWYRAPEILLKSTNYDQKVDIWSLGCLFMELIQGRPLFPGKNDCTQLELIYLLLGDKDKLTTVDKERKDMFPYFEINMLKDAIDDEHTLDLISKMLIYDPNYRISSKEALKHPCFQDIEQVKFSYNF
Protein kinase 7 (PK7), Plasmodium falciparum 3D7 (PF3D7_0213400), sequence (Q7YTF7 1-343): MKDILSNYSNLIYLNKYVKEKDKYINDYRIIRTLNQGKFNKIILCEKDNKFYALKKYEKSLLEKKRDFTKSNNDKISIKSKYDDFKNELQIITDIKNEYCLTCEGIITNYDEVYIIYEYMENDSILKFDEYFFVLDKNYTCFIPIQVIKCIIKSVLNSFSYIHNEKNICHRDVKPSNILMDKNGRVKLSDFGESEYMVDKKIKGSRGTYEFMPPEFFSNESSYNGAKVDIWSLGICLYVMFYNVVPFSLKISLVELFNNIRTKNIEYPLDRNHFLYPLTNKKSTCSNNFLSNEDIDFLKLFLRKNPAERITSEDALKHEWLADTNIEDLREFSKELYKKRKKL
Calcium-dependent protein kinase 1 (Plasmodium falciparum (isolate 3D7)), sequence (P62344 whole entry, looked up): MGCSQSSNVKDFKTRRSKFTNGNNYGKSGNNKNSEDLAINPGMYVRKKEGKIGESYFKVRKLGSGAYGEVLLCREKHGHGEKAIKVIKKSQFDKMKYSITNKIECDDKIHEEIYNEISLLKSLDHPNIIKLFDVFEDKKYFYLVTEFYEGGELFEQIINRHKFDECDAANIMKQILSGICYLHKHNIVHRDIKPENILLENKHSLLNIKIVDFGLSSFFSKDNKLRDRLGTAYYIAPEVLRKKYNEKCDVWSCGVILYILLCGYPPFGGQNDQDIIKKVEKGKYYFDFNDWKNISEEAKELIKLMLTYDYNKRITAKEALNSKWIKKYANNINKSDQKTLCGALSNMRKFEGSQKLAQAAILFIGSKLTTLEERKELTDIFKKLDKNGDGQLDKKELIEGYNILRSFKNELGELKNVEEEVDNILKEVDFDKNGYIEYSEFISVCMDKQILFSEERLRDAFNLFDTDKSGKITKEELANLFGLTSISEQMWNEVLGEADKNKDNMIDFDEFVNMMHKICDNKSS
L-lactate dehydrogenase (Plasmodium falciparum (isolate CDC / Honduras)), sequence (Q27743 whole entry, looked up): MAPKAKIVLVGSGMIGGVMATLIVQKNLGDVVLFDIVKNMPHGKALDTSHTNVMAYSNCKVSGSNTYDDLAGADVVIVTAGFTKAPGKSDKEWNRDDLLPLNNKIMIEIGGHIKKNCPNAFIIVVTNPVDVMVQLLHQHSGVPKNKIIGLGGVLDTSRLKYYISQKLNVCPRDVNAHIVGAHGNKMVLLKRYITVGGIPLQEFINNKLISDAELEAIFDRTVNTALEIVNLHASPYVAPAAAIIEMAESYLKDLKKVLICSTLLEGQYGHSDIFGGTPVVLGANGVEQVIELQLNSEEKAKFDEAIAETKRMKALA

COc1ccccc1CCNc1nc(C)cc(N[C@@H](Cc2ccccc2)C(=O)Nc2ccccc2)n1
inactive: inhibition [2] 30% | inhibition [3] 0% | outcome [5] | outcome [6] | outcome [7] | outcome [8]
active: growth inhibition [1] 86% | growth inhibition [4] 101%

O=C(Nc1ccsc1)Nc1cccc(-c2cccc(-c3nc4ccc(F)cc4[nH]3)c2)c1
inactive: growth inhibition [1] 41% | inhibition [2] 46% | inhibition [3] 2% | outcome [5] | outcome [6] | outcome [7] | outcome [8]
active: growth inhibition [4] 100%

Cc1ccc(Nc2cc(C)nn2-c2nc(C)cc(=O)[nH]2)cc1
inactive: inhibition [3] -3% | outcome [5] | outcome [6] | outcome [7] | outcome [8]
active: growth inhibition [1] 95% | inhibition [2] 54% | growth inhibition [4] 97%

CCc1cn(C)c2c(N3CCCC3=O)cc(C(=O)N[C@@H](Cc3ccccc3)[C@H](O)CNC(C)(C)c3cccc(OC)c3)cc12
inactive: inhibition [2] 9% | inhibition [3] -1% | outcome [5] | outcome [6] | outcome [7] | outcome [8]
active: growth inhibition [1] 99% | growth inhibition [4] 95%

CC(C)NCc1ccc(-c2ccc(NC(=O)c3cccc(C#N)c3)cc2)cc1
active: growth inhibition [1] 77% | growth inhibition [4] 99%
inactive: inhibition [2] 40% | inhibition [3] -2% | outcome [5] | outcome [6] | outcome [7] | outcome [8]

COc1ccc2ncc(F)c(CCN3CCC(NCc4ccc5c(c4)CCO5)CC3)c2n1
active: growth inhibition [4] 100%
inactive: growth inhibition [1] 30% | inhibition [2] 20% | inhibition [3] 3% | outcome [5] | outcome [6] | outcome [7] | outcome [8]

CN1CCc2cc(NS(=O)(=O)c3ccc(-c4ccc(Cl)cc4)cc3)c(OCCCN3CCCCC3)cc2CC1
active: growth inhibition [1] 100% | inhibition [2] 91% | growth inhibition [4] 101%
inactive: inhibition [3] 0% | outcome [5] | outcome [6] | outcome [7] | outcome [8]

FC(F)(F)c1ccc(Nc2nnnc3ccccc23)cc1
active: growth inhibition [1] 82% | growth inhibition [4] 90%
inactive: inhibition [2] 3% | inhibition [3] -6% | outcome [5] | outcome [6] | outcome [7] | outcome [8]

O=C(CCCCCNC(=O)c1ccc(O)c(-c2ccc(Cl)c(Cl)c2)c1)NCc1cccc2ccccc12
active: growth inhibition [4] 99%
inactive: growth inhibition [1] 15% | inhibition [2] 2% | inhibition [3] -2% | outcome [5] | outcome [6] | outcome [7] | outcome [8]

N#Cc1cc(C(=O)Nc2ccccc2)c(N)nc1SCC(=O)NC(c1ccccc1)c1cccs1 (configuration not stated)
active: growth inhibition [1] 100% | growth inhibition [4] 98%
inactive: inhibition [2] 34% | inhibition [3] -1% | outcome [5] | outcome [6] | outcome [7] | outcome [8]

Fc1ccc2nc(-c3cccc(-c4ccc(CN5CCN(CCN6CCOCC6)CC5)cc4)c3)[nH]c2c1
active: growth inhibition [1] 100% | growth inhibition [4] 101%
inactive: inhibition [2] 30% | inhibition [3] -3% | outcome [5] | outcome [6] | outcome [7] | outcome [8]

CC(C)Sc1nc2c(c(=O)n1Cc1ccco1)C1(CCCCC1)Cc1ccccc1-2
active: growth inhibition [1] 99% | growth inhibition [4] 100%
inactive: inhibition [2] 10% | inhibition [3] 0% | outcome [5] | outcome [6] | outcome [7] | outcome [8]

Cc1cc(OCCCN2CCN(CCN3CCOCC3)CC2)ccc1NC(=O)COc1ccc(Cl)cc1C(=O)c1cc(Cl)cc(C#N)c1
active: growth inhibition [1] 78% | growth inhibition [4] 99%
inactive: inhibition [2] 30% | inhibition [3] -3% | outcome [5] | outcome [6] | outcome [7] | outcome [8]

COc1ccc(Cl)cc1C(=O)Nc1ccc(-c2nc3ccccc3[nH]2)cc1
inactive: growth inhibition [1] 39% | inhibition [2] 42% | inhibition [3] -7% | outcome [5] | outcome [6] | outcome [7] | outcome [8]
active: growth inhibition [4] 92%

COc1cc(Nc2ncnc3cc(OC)c(OC)cc23)cc([N+](=O)[O-])c1
inactive: growth inhibition [1] 6% | inhibition [2] 8% | inhibition [3] 8% | outcome [5] | outcome [6] | outcome [7] | outcome [8]
active: growth inhibition [4] 97%

Cc1noc(C)c1-c1cccc(CNCc2ccc(-c3ccc(-c4nc5ccccc5[nH]4)s3)cc2)c1
active: growth inhibition [1] 79% | growth inhibition [4] 103%
inactive: inhibition [2] 41% | inhibition [3] -6% | outcome [5] | outcome [6] | outcome [7] | outcome [8]

CC(=O)Nc1cccc(C(=O)Nc2ccc(-c3cccc(-c4nc5ccc(F)cc5[nH]4)c3)cc2)c1
inactive: growth inhibition [1] 8% | inhibition [3] 0% | outcome [5] | outcome [6] | outcome [7] | outcome [8]
active: inhibition [2] 90% | growth inhibition [4] 96%

CCCCN(CCCC)C(=Nc1cccc(Cl)c1Cl)Nc1ccc(C#N)cc1O
inactive: inhibition [2] 4% | inhibition [3] -6% | outcome [5] | outcome [6] | outcome [7] | outcome [8]
active: growth inhibition [1] 69% | growth inhibition [4] 89%

COc1ccc2c(NN=Cc3ccccc3F)ccnc2c1
active: growth inhibition [1] 99% | growth inhibition [4] 98%
inactive: inhibition [2] 15% | inhibition [3] 0% | outcome [5] | outcome [6] | outcome [7] | outcome [8]

C=CCc1ccc(C[C@H](NC(=O)OC(C)(C)C)C(=O)OC)cc1
active: growth inhibition [1] 98% | inhibition [2] 77% | growth inhibition [4] 98%
inactive: inhibition [3] 4% | outcome [5] | outcome [6] | outcome [7] | outcome [8]

COc1c(C2CCN(CCCCNC(=O)c3cc(-c4ccc(C#N)cc4)n[nH]3)CC2)ccc2c1CCCC2
active: growth inhibition [4] 86%
inactive: growth inhibition [1] 15% | inhibition [2] 36% | inhibition [3] -6% | outcome [5] | outcome [6] | outcome [7] | outcome [8]

c1ccc(COc2ccc(Nc3ncnc4cnc(-c5ccc(CNc6cccnc6)o5)cc34)cc2)cc1
active: growth inhibition [4] 96%
inactive: growth inhibition [1] 19% | inhibition [2] 2% | inhibition [3] 3% | outcome [5] | outcome [6] | outcome [7] | outcome [8]

N#Cc1cccc(Nc2nccc(NCC(O)c3ccccc3C(F)(F)F)n2)c1 (configuration not stated)
inactive: growth inhibition [1] 39% | inhibition [2] 36% | inhibition [3] 3% | outcome [5] | outcome [6] | outcome [7] | outcome [8]
active: growth inhibition [4] 98%

CCc1c(CCNC/C=C/C=C/CNCCc2ccc(OC)c(OC)c2CC)ccc(OC)c1OC
active: growth inhibition [1] 99% | inhibition [2] 75% | growth inhibition [4] 100%
inactive: inhibition [3] 3% | outcome [5] | outcome [6] | outcome [7] | outcome [8]
